The entries come from a sample that favours hits as a whole.
D1 allo mod = D1 dopamine receptor (human) allosteric modulation; HEK293 D1, CRE-luciferase, dopamine EC30 potentiation; actives deviate in either direction; B-score at 10 µM; actives 5.9% (n = 58,000); AID 641;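 active = luminescence count or its row- and column-corrected plate score outside the 99.7% band of the plate's sample wells, on either side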
Target sequence (P21728 whole entry, looked up): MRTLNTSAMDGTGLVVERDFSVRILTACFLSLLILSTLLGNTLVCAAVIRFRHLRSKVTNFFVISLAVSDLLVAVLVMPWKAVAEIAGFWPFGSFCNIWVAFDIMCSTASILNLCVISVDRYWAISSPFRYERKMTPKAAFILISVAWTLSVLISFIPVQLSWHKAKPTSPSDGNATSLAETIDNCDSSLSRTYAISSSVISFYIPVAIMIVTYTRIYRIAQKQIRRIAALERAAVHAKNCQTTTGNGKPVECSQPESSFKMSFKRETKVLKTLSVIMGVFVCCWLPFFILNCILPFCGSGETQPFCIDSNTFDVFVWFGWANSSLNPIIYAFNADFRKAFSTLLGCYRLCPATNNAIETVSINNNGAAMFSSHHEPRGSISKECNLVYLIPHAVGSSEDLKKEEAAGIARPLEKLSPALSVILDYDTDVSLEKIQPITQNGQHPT
HePTP inh = human HePTP phosphatase inhibition; P35236; recombinant HePTP phosphatase activity, OD absorbance; inhibition, % at 20 µM; actives 0.64% (n = 110,000); AID 521; in the data active = inhibition above about 50%
Candida biofilm = kills Candida albicans biofilms. C. albicans biofilm + clotrimazole, Alamar Blue. inhibition, % at 6 µM. actives 0.14% (n = 85,000);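 active = inhibition above 20%; inactive = inhibition below 20%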;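 also: preformed 24 hr biofilms exposed to compound for 48 hr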
TNAP act mid DEA = human TNAP activation, intermediate phosphate acceptor; activation factor at 20 µM; P05186; 64,000 tested, under 10 active; purified TNAP, CDP-star luminescence, 100 mM DEA, 30 min; hits give high values; scale: 0 levamisole-inhibited, 1 vehicle-only enzyme;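 active = activation factor of at least 2 at 20 µM, relative to controls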
hDAT+cocaine = human DAT dopamine uptake with cocaine, either direction | actives 1.3% (n = 110,000) | AID 449768 | Q01959 | B-score at 10 µM | LLC-PK1 hDAT cells, [14C]-dopamine uptake with cocaine IC80; actives deviate in either direction;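 active = Z score or B-score, a plate-position-corrected score, falls beyond the plate's 99.7% confidence bounds, in either direction; inactive = both scores lie inside the 99.7% bounds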
PLAP act = activates human placental alkaline phosphatase | purified PLAP enzyme, luminescent substrate read-out; hits give high values | activation fold at 20 µM | AID 696 | actives 1.2% (n = 96,000); in the data active = activation fold above about 2
A number is an active result; i = inactive; nt = no result given.

SMILES	D1 allo mod	HePTP inh	Candida biofilm	TNAP act mid DEA	hDAT+cocaine	PLAP act
Cc1c(NC(=O)CSc2nc3ccc(Cl)cc3[nH]2)c(=O)n(-c2ccccc2)n1C	nt	nt	i	nt	i	2
O=C(NCCc1csc(-c2ccc(C(F)(F)F)cc2)n1)c1cccs1	nt	nt	i	nt	2.1	i
CC(=O)NS(=O)(=O)c1ccc(NC(=O)CCCOc2ccc(Cl)cc2Cl)cc1	nt	i	nt	nt	nt	nt
O=C(Oc1ccc(Oc2ccccc2)cc1)c1ccc(Br)o1	nt	i	nt	nt	nt	nt
O=C(Nc1ccccc1C(=O)Nc1ccc(Cl)cc1)c1ccco1	nt	103	nt	nt	nt	nt
COc1ccc(-c2ncncc2-c2csc(C)n2)c(O)c1OC	nt	nt	i	nt	i	i
O=C(NCc1ccc2c(c1)OCO2)c1ccc(-c2ccc(Cl)cc2)o1	i	i	i	i	2.4	i
CCC1=Nc2cc(C(=O)NCCCOC(C)C)ccc2Sc2ccccc21	nt	nt	i	nt	-7.2	i
CCc1cc2c(CN3CCN(C)CC3)cc(=O)oc2cc1O	i	i	i	i	-9.49	i
CCCCN(CCCNc1ncnc2nc[nH]c12)c1ccccc1	-3.51	i	i	i	i	i
Nc1nc(SCC(=O)Nc2ccccc2Sc2ccccc2)n[nH]1	nt	nt	nt	nt	i	2.3
Clc1ccc(/C=N/Nc2cc(N3CCOCC3)nc(N3CCOCC3)n2)c(Cl)c1	nt	i	nt	nt	nt	nt
Cn1nc(-c2ccc(Cl)cc2)nc2c(=O)n(C)c(=O)nc1-2	nt	nt	i	nt	-4.4	i
CC(=O)Nc1ccc2c(c1)C1C=CCC1C(C(=O)O)N2 (stereo not drawn)	nt	80	nt	nt	nt	nt
COc1ccc(C(=O)Nn2c(SCC(=O)NCc3ccccc3)nc3ccccc3c2=O)cc1	nt	nt	i	nt	i	i
C=CCN1C(=O)C(Cc2ccc(OC)cc2)S/C1=N\N=C\c1cccs1 (stereo not drawn)	nt	i	i	nt	3	i
O=C1C(=O)N(c2nncs2)C(c2cccc(Br)c2)/C1=C(\O)c1ccc(F)cc1 (stereo not drawn)	nt	i	nt	nt	nt	nt
CCCCCCC(=O)Nc1nc(C)c(-c2csc(Nc3cc(OC)ccc3OC)n2)s1	nt	nt	nt	nt	2.4	i
CCOC(=O)N1CCN(c2ncnc3c2[nH]c2ccc(OC)cc23)CC1	i	i	i	i	3.5	i
O=C1NC(=O)N(c2ccc(Cl)cc2)C(=O)/C1=C/c1ccc(Br)s1	nt	i	nt	nt	nt	nt
N#C/C(=C(/O)CN1C(=O)c2ccccc2C1=O)c1nc2ccccc2[nH]1	i	i	i	i	i	2.1
NC(=O)CSc1nnc(-c2ccc(S(=O)(=O)N3CCCC3)cc2)n1Cc1ccco1	i	i	i	i	i	i
CC1(C)Cc2c(c(-c3ccccc3Cl)[nH]c(=O)c2C#N)CO1	nt	i	i	i	i	i
COc1ccc(NC(C)=O)cc1NC(=O)CSc1nc2ncccc2[nH]1	i	i	i	i	i	2.4
COc1ccc(Cl)cc1Nc1nc(C)cc(=O)[nH]1	i	i	i	i	i	i
SMILES	D1 allo mod	HePTP inh	Candida biofilm	TNAP act mid DEA	hDAT+cocaine	PLAP act
O=C(Nc1ccc(-c2nc3ccccc3[nH]2)cc1)c1cc2ccccc2o1	nt	102	nt	nt	nt	nt
CNc1nc(C)nc(-n2nc(C)cc2C)n1	i	i	i	i	i	i
C=CCN1C(=O)C(Cc2ccc(OC)cc2)S/C1=N/N=C/c1ccco1 (stereo not drawn)	nt	nt	nt	nt	i	i
CC(O)(CS(=O)(=O)Cc1ccccc1)C(=O)Nc1cccc(C(F)(F)F)c1 (stereo not drawn)	nt	nt	nt	nt	-2.81	i
N#Cc1c(/N=C/c2ccco2)sc2c1CCCCC2	-4.25	i	i	i	i	i
CCc1nc(SCC(=O)Nc2ccccc2C(=O)OC)n[nH]1	i	i	i	i	i	2
COc1ccc2ccccc2c1C(O)c1nccn1C (stereo not drawn)	i	i	i	i	i	2
CCOc1ccc(-c2[nH]ncc2Oc2ccccc2OC)c(O)c1	i	i	i	i	i	nt
CC(CCc1ccco1)NC(=O)Nc1cccc(F)c1 (stereo not drawn)	i	i	i	i	-2.59	i
Cc1cccc(NC(=O)c2ccccc2NC(=O)/C=C\c2ccco2)c1C	nt	i	nt	nt	nt	nt
Cc1nc(C)c(/C(O)=C/c2nc3ccccc3[nH]c2=O)s1	nt	i	nt	nt	nt	nt
Cc1cc(C)c2nc(NC(=O)c3ccc(F)c(F)c3)sc2c1	nt	i	nt	nt	nt	nt
Cc1cc(C)nc(SCc2nnc(SCC(=O)Nc3nc(-c4ccccc4)cs3)n2C)n1	nt	nt	i	nt	i	nt
Cc1nnc(N/N=C/c2ccc([N+](=O)[O-])cc2)[nH]c1=O	nt	i	nt	nt	nt	nt
C=CCOc1cccc(/C=C/C(=O)c2ccc(Cl)cc2)c1	nt	i	nt	nt	nt	nt
O=C(Nc1sc2c(c1C(=O)O)CCCCC2)c1ccccc1Cl	nt	i	nt	nt	nt	nt
COc1cc(/C=C(/C#N)C(=O)Nc2cccc(Br)c2)cc(OC)c1O	nt	i	nt	nt	nt	nt
Cc1ccccc1Nc1nc(-c2sc(NC(=O)c3ccccc3)nc2C)cs1	nt	nt	nt	nt	2.53	i
Cn1cccc1Cc1nnc(SCC(=O)Nc2ccc(Cl)cc2)n1-c1ccc(F)cc1	i	i	i	i	2.8	i
O=C(O)CSc1nnc(-c2ccc(S(=O)(=O)N3CCCC3)cc2)n1Cc1ccco1	-4.15	i	i	i	i	i
CC(C)c1ccc(N2C(=O)NC(=O)/C(=C/c3ccc(Br)o3)C2=O)cc1	nt	102.3	nt	nt	nt	nt
Cc1ccc(S(=O)(=O)NCCSCc2ccc(Br)cc2)cc1	nt	i	nt	nt	nt	nt
O=c1cc(-c2ccccc2)[nH]n1-c1nc2ccccc2[nH]1	i	i	i	i	i	2.1
CCc1ccc2c(c1)[C@]1(C(=O)N2)[C@@H]2C(=O)N(Cc3ccccc3)C(=O)[C@@H]2[C@@H]2CCCN21	i	i	i	i	i	i
O=C(O)C1(P(=O)(c2ccccc2)c2ccccc2)CC1	nt	i	nt	nt	nt	nt
SMILES	D1 allo mod	HePTP inh	Candida biofilm	TNAP act mid DEA	hDAT+cocaine	PLAP act
Cc1ccc(C2C3=C(CC(C)(C)CC3=O)Nc3ccc4ccccc4c32)cc1[N+](=O)[O-] (stereo not drawn)	nt	i	nt	nt	nt	nt
Cc1ccc(-c2nc(-c3ccccc3)no2)c(Cl)c1	-8.7	i	i	i	i	i
Cc1ccccc1OCC(=O)N1CCN(c2ccccn2)CC1	nt	i	nt	nt	nt	nt
CCOC(=O)C(CSCC(=O)c1ccc(Cl)cc1Cl)NC(=O)OC(C)(C)C (stereo not drawn)	nt	nt	i	nt	i	2
O=S(=O)(c1ccccc1)N1CCN(Cc2ccc3c(c2)OCO3)CC1	nt	i	nt	nt	nt	nt
CCn1cc(C(=O)NC2CCCC2)c(=O)c2cc(S(=O)(=O)N3CCOCC3)ccc21	i	i	i	i	nt	nt
O=C(O)c1ccc(NC(=O)c2cc(NC(=O)c3ccc(C(=O)O)cc3)cc(C(=O)Nc3ccc([N+](=O)[O-])cc3)c2)cc1	nt	101	nt	nt	nt	nt
CCCN(CCC)CCCNC(=O)C1c2cc(OC)c(OC)cc2C(=O)N(C)C1c1cccs1 (stereo not drawn)	nt	nt	i	nt	i	2
COc1cc(-c2nn3c(COc4ccccc4)nnc3s2)cc(OC)c1OC	nt	i	i	i	i	i
COc1ccc(OC)c(N(CC(=O)NCc2ccco2)S(=O)(=O)c2ccccc2)c1	nt	i	nt	nt	nt	nt
Cc1cc(C)n2nc(SCC(=O)c3ccc[nH]3)nc2n1	i	i	i	i	i	i
